EBV gp42 inh: EBV gp42 inhibition; Q1HVG2; hit rate 0.42% among 220,000; Fluorescence polarization binding assay, mP read-out; inhibition, % (tested at 21.74 µM); in the data active = inhibition above about 50%
Target sequence (Q1HVG2 whole entry, looked up): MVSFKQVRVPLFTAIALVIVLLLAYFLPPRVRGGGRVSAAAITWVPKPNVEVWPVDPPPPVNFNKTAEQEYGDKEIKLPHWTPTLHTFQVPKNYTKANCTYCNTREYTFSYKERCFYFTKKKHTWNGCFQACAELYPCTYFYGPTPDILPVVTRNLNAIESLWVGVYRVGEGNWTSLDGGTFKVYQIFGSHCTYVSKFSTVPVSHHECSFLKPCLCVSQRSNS
GLD-1 TGE inh: GLD-1-TGE RNA interaction inhibition (C. elegans); Q17339; purified GLD-1 + fluorescein TGE RNA, fluorescence polarization; inhibition, % at 5.96 µM; hit rate 0.44% among 320,000;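 active = percent inhibition above a per-plate cutoff, the plate mean of test compounds plus 3 SD, cut at about 30% in these data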;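 note: 0% = DMSO wells with GLD-1 and probe and 100% = wells lacking GLD-1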
MEX-5 binding: C. elegans MEX-5 TCR-2 RNA binding activity; Q9XUB2; MEX-5/FITC-TCR2 RNA binding, fluorescence polarization; stronger effect = lower value; activity score (negative = inhibition of binding), % at 10 µM; hit rate 0.38% among 300,000; AID 1832;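 active = inhibition past about -25% in most replicates, and total fluorescence under double the plate's negative control median, limit read from the data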;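 note: 0% = DMSO and -100% = 5 µM competing unlabeled TCR2 RNA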
BCLXL inh: Bcl-xL (human) inhibition; Q07817; GST-Bcl-xL / FITC-Bim BH3 peptide fluorescence polarization; inhibition, % at 10.9 µM; hit rate 0.7% among 320,000; AID 2129;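 active = inhibition above the mean of all tested compounds plus 3 SD, cutoff set per campaign, cut at about 30% in these data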;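 note: 0% = DMSO wells and 100% = unlabeled Bim-BH3 peptide competitor; inhibitors lower millipolarization by displacing the labeled peptide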
Target sequence (Q07817 whole entry, looked up): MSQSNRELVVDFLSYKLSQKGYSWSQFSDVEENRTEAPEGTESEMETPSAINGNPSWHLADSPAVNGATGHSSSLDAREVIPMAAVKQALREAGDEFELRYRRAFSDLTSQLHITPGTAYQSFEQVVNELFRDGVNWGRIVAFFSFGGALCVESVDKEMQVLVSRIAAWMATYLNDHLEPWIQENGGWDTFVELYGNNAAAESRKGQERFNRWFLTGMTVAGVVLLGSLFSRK
MCL1 BIM primary: inhibitors of human MCL1 binding to BIM-BH3 peptide; Q07820; GST-MCL1 / FITC-Bim-BH3 fluorescence polarization; inhibition, % at 10.9 µM; hit rate 0.68% among 320,000; AID 2057;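 active = inhibition above the mean inhibition of all tested compounds plus 3 SD, set per campaign, cut at about 40% in these data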;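 note: 0% = DMSO wells and 100% = unlabeled Bim-BH3 peptide control; higher means more loss of mP so more displacement of Bim peptide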
Numbers without * were called inactive. Rows were chosen to be rich in hits. Some 1.3% of all compounds tested hit in one or more screens of this group.

Results for CCCN1C(=O)/C(=c2\sc3nc(=O)c(Cc4ccc(C)cc4)nn3c2=O)c2ccccc21 ?
EBV gp42 inh: -8; GLD-1 TGE inh: -2; MEX-5 binding: 1; BCLXL inh: 10; MCL1 BIM primary: 17

How did C[C@H]1CN([C@@H](C)CO)C(=O)Cc2cc(NC(=O)C3CC3)ccc2O[C@H]1CN(C)Cc1ccc(C(=O)O)cc1 do in these assays?
GLD-1 TGE inh: 7

How did O=C(CN1C(=O)c2ccccc2S1(=O)=O)Nc1ncccn1 do in these assays?
GLD-1 TGE inh: 10; MEX-5 binding: 0; BCLXL inh: 7; MCL1 BIM primary: 9

What do the screens show for `C=CCOc1c(CNc2nccs2)cccc1OCC`?
EBV gp42 inh: -16; GLD-1 TGE inh: 5; MEX-5 binding: 1; BCLXL inh: 2; MCL1 BIM primary: 4

Results for CC(C)CCn1c(N2CCCC2)nc2c1c(=O)n(C)c(=O)n2C ?
GLD-1 TGE inh: 3; MEX-5 binding: 2; BCLXL inh: 1; MCL1 BIM primary: 2

What do the screens show for `CCC(=S)/C=C1\Sc2ccc3ccccc3c2N1CCCS(=O)(=O)O`?
EBV gp42 inh: 4; GLD-1 TGE inh: -4; MEX-5 binding: -68*; BCLXL inh: 14; MCL1 BIM primary: 26

Results for COc1cc(/C=C/C(=O)N2CCN(C(=O)/C=C/c3cc(OC)c(OC)c(OC)c3)CC2)cc(OC)c1OC ?
GLD-1 TGE inh: 109*; MEX-5 binding: 2; BCLXL inh: 4; MCL1 BIM primary: 0

Results for CCOc1ccccc1NC(=O)CN1C(=O)CSC(C)C1=O (stereo unspecified) ?
EBV gp42 inh: -8; GLD-1 TGE inh: 0; MEX-5 binding: 0; BCLXL inh: 4; MCL1 BIM primary: 1

Results for COCC(C)N1CCC(n2nccc2NC(=O)c2ccccc2Cl)CC1 (stereo unspecified) ?
GLD-1 TGE inh: -3; MEX-5 binding: -4; BCLXL inh: 5; MCL1 BIM primary: 2

Results for COCCN(CCOC)Cc1c(O)ccc2c1O/C(=C\c1ccc(C)o1)C2=O ?
GLD-1 TGE inh: -4; MEX-5 binding: inconclusive; BCLXL inh: 34*; MCL1 BIM primary: 24

How did CCN(CC)c1ccc(/C=c2/sc3nnc(-c4ccccc4C)n3c2=O)cc1 do in these assays?
EBV gp42 inh: 172*; GLD-1 TGE inh: -69; MEX-5 binding: -63*; BCLXL inh: -52; MCL1 BIM primary: -82

What do the screens show for `COc1ccccc1Nc1nc2cc(C)ccc2cc1C#N`?
EBV gp42 inh: -12; GLD-1 TGE inh: -13; MEX-5 binding: 0; BCLXL inh: 0; MCL1 BIM primary: -8

Results for Nc1c(Cl)ncnc1NCC(O)CO (stereo unspecified) ?
EBV gp42 inh: -4; GLD-1 TGE inh: 7; BCLXL inh: 4; MCL1 BIM primary: 8

What do the screens show for `O=C(N/N=C/c1cc(Cl)cc([N+](=O)[O-])c1O)NC12CC3CC(CC(C3)C1)C2`?
EBV gp42 inh: 52*; GLD-1 TGE inh: 5; MEX-5 binding: 2; BCLXL inh: 0; MCL1 BIM primary: 12

What do the screens show for `O=C(COc1cccc2cccnc12)N/N=C1\SCC(=O)N1CCc1ccccc1`?
EBV gp42 inh: -6; GLD-1 TGE inh: 1; MEX-5 binding: -3; BCLXL inh: -1; MCL1 BIM primary: 1

What do the screens show for `CCC/C(C#Cc1ccc(N(C)C)cc1)=C1/c2ccccc2C(=O)N1c1ccccc1`?
GLD-1 TGE inh: 119*

What do the screens show for `COc1ccc(NC(=O)CN2CCC(NC(=O)C3CCCCC3)CC2)c([N+](=O)[O-])c1`?
EBV gp42 inh: -8; GLD-1 TGE inh: -1; MEX-5 binding: -92*; BCLXL inh: 3; MCL1 BIM primary: 3

How did COC(=O)C1C(O)C(C)C(O)C(C)(O)/C=C\C=C(/C)C(=O)Nc2c(C)c(OC(C)=O)c3c(c2O)C(=O)C(C)=C2OCOC(=C23)/C(C)=C/C(C)(O)C(O)C(C)C1O (stereo unspecified) do in these assays?
EBV gp42 inh: -3; GLD-1 TGE inh: 7; MEX-5 binding: -5; BCLXL inh: 50*; MCL1 BIM primary: -1

How did CCCCn1nnnc1SCC(=O)Nc1cccc(C)n1 do in these assays?
EBV gp42 inh: -21; GLD-1 TGE inh: -1; MEX-5 binding: 3; BCLXL inh: 5; MCL1 BIM primary: 1

Results for O=c1cc(O)c2ccc(O)cc2o1 ?
EBV gp42 inh: 5; GLD-1 TGE inh: 9; MEX-5 binding: -8; BCLXL inh: 5; MCL1 BIM primary: 2

Results for COc1ccc(/C=N/NC(=O)COc2ccc3ccccc3c2)c(C(=O)O)c1OC ?
EBV gp42 inh: 2; GLD-1 TGE inh: 7; MEX-5 binding: 0; BCLXL inh: 0; MCL1 BIM primary: -2

What do the screens show for `CCOC(=O)c1c(C)[nH]c(O)c1C=Nc1ccc(C(F)(F)F)cc1`?
EBV gp42 inh: -7; GLD-1 TGE inh: 37*; MEX-5 binding: -3; BCLXL inh: -2; MCL1 BIM primary: 7

What do the screens show for `Cc1cc(N=Cc2c(O)n(-c3ccc4c(c3)OCO4)c(=O)c3ccccc23)ccn1`?
EBV gp42 inh: -77; GLD-1 TGE inh: 2; MEX-5 binding: -31*; BCLXL inh: -10; MCL1 BIM primary: -17

How did CCN(CC)c1ccc(C2Nc3cccc4cccc(c34)N2)cc1 do in these assays?
GLD-1 TGE inh: 1; MEX-5 binding: -2; BCLXL inh: 4; MCL1 BIM primary: 6

Results for Oc1cc2c(cc1O)C1c3ccc(O)c(O)c3OCC1(O)C2 (stereo unspecified) ?
EBV gp42 inh: -14; GLD-1 TGE inh: 35*; BCLXL inh: 34*; MCL1 BIM primary: 77*

What do the screens show for `Fc1ccc(Nc2cccc3nccnc23)cc1`?
EBV gp42 inh: -10; GLD-1 TGE inh: 10; MEX-5 binding: 0; BCLXL inh: 3; MCL1 BIM primary: 9

Results for CN1/C(=C\C=C(/C#N)C(=O)Nc2ccccc2F)C(C)(C)c2ccccc21 ?
EBV gp42 inh: -86; GLD-1 TGE inh: -55; MEX-5 binding: -39*; BCLXL inh: -45; MCL1 BIM primary: -67

What do the screens show for `COc1ccc(/C=C2/N=C(c3cccs3)OC2=O)cc1OC(C)C`?
EBV gp42 inh: 107*; GLD-1 TGE inh: -3; MEX-5 binding: -53*; BCLXL inh: -2; MCL1 BIM primary: -6

How did Cn1ncc(Cl)c1C(=O)N/N=C/c1cccc(OC2CSC2)c1 do in these assays?
EBV gp42 inh: 12; GLD-1 TGE inh: 4; MEX-5 binding: -36*; BCLXL inh: 4; MCL1 BIM primary: 7

What do the screens show for `Cc1nc2c3ccccc3nc(NNC(=O)CCC(=O)N3CCCC(C)C3)n2n1` (stereo unspecified)?
GLD-1 TGE inh: 2; MEX-5 binding: -27*; BCLXL inh: -1; MCL1 BIM primary: 1

How did Brc1cc2c(cc1-c1nc3ccccc3s1)OCO2 do in these assays?
GLD-1 TGE inh: 4; MEX-5 binding: 1; BCLXL inh: -1; MCL1 BIM primary: 3

Results for O=C(CN1C(=O)c2ccccc2S1(=O)=O)Nc1ncc(Cl)cc1Cl ?
GLD-1 TGE inh: 57*

Results for Cc1nc2c3ccccc3nc(NNC(=O)CCC(=O)NC(C)C)n2n1 ?
EBV gp42 inh: 0; GLD-1 TGE inh: 1; MEX-5 binding: -42*; BCLXL inh: 5; MCL1 BIM primary: 5

Screening data deposited in PubChem BioAssay by several laboratories.
